From PubChem BioAssay
Cycloheximide cs: counter-screen hit for Shiga toxin inhibitors, cycloheximide; cell reporter, cycloheximide protein synthesis inhibition counterscreen; max response, %; 300,000 tested, 12% active; AID 2314; in the data active = max response mostly above about 13%, no sharp cut-off; inactive = mostly below about 14%; also: read at 38.3 µM for the half of the compounds with a filed dose; 0% is about no effect
FBPA Giardia inh: inhibitors of Giardia lamblia fructose-1,6-bisphosphate aldolase; Potency, µM (series often up to 59.6 µM), for the others: top-dose activity, negative = inhibition, actives largely listed as inhibitors; purified Giardia FBPA; 290,000 tested, 0.71% active; also: potency is read from the fitted curve at half-maximal effect; % is scaled to controls: 0 for no effect and ±100 for the full control effect; nearly all actives have a fitted effect of over 55% in size
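Giardia FBPA (40 nM reagent) was preincubated 10 min at RT with compound (up to 57.5 uM final), then substrate plus GAPDH/TPI/NAD/arsenate coupling system with diaphorase/resazurin was added; resorufin fluorescence (525/598 nm) was read after 20 min.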
Tb PYK inh: blocks Trypanosoma brucei pyruvate kinase | Q57TT1 | TbPYK enzyme, Kinase-Glo Plus ATP luminescence, 45 min | Potency, µM (titrated, usually from 76.8 µM), for the others: at the highest dose activity, negative = inhibition, actives largely listed as inhibitors | 410,000 tested, 0.12% active; also: potency is read from the fitted curve at half-maximal effect; % is scaled to controls: 0 for no effect and ±100 for the full control effect; nearly all actives have a fitted effect of over 50% in size
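Assay buffer: 50 mM TEA pH 7.2, 100 mM KCl, 10 mM MgCl2, 0.05% BSA, 0.01% Tween-20. Pyruvate kinase from T. brucei plus substrate met compound, then ADP (130 uM final). Luminescence was read post 45 min RT.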
RE007 growth inh: less growth of the S. pombe RE007 Vpr strain; S. pombe RE007 Vpr strain, BacTiter-Glo ATP luminescence, 24 h; Potency, µM (doses to about 92.2 µM), for the others: top-dose activity change, negative = less growth, hits mostly inhibitors; 360,000 tested, 0.21% active; AID 651644; active = well fitted falling curve with a large enough effect; inconclusive = small, poorly fitted or top-dose-only effect; inactive = no such curve, though single readings can be large or run the other way; also: potency is read from the fitted curve at half-maximal effect; % is scaled to controls: 0 for no effect and ±100 for the full control effect; nearly all actives have a fitted effect of over 50% in size
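Fission yeast RE007 carrying one integrated HIV-1 vpr copy, seeded at OD 0.01 in PMG+AL medium with 23 nL pinned compound. Grown 24 h at 30 degrees; viability read by BacTiter-Glo luminescence after 5 min.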
LmPK inh: LmPK (Leishmania mexicana) enzyme inhibition. Q27686. purified LmPK, Kinase-Glo ATP luminescence, 1 h. Potency, µM (titrated, usually from 57.5 µM), for inactives: at the highest dose activity change, negative = inhibition, most hits filed as inhibitors. 290,000 tested, 0.37% active; also: potency is read from the fitted curve at half-maximal effect; % is scaled to controls: 0 for no effect and ±100 for the full control effect
Target sequence (Q27686 whole entry, looked up): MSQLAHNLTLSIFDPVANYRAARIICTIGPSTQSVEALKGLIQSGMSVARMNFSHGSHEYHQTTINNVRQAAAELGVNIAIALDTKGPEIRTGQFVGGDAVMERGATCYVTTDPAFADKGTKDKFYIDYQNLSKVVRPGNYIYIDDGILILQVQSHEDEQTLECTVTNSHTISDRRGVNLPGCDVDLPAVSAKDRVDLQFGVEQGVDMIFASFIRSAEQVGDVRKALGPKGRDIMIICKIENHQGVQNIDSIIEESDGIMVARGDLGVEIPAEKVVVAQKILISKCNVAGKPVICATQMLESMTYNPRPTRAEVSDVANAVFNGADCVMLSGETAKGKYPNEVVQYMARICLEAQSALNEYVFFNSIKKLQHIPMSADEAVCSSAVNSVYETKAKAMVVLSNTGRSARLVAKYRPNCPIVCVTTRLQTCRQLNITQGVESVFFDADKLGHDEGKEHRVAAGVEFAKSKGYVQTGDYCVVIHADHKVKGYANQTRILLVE
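Kinase-Glo luminescence read after 1 h RT reaction of 0.1 nM LmPK with 0.5 mM PEP and 0.1 mM ADP. Activity scaled between uninhibited and enzyme-free controls.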
Shiga inhibitor: blocks Shiga toxin action in Vero cells | inhibition, % at 38.7 µM | 290,000 tested, 9.2% active | Vero cells, Shiga toxin protein synthesis inhibition reporter; in the data active = inhibition mostly above about 28%, no sharp cut-off; inactive = mostly below about 43%; also: 0% is about no effect
* hit, by the source's call; ? = inconclusive; . = no result given; [ ] = another dose, or the depositor's remark. Only a selection was taken, and hits are over-represented in it overall. Unless noted, calls follow the shape of the dose curve; as a rule, active = well fitted curve in the direction sought with a large enough effect; inconclusive = small, poorly fitted or top-dose-only effect, or another doubt; inactive = no such curve, though single readings can be large; an effect the other way counts as inactive or inconclusive.

SMILES	Cycloheximide cs	FBPA Giardia inh	Tb PYK inh	RE007 growth inh	LmPK inh	Shiga inhibitor
CCOC(=O)c1cnn(-c2ccc(C(=O)Nc3cc(OC)c(OC)c(OC)c3)cc2)c1N	.	.	-2%	.	.	.
CCc1ccc(Nc2nnc(SCC(=O)N(C)C3CCS(=O)(=O)C3)s2)cc1 (centres undefined)	17*	-5%	3%	21%	-2%	23
CC1=NN(c2nc(-c3ccc(C)cc3)cs2)C(=O)C1N=Nc1ccccc1O (centres undefined)	43*	10%	-7%	0%	-10%	50*
Cc1cccc2sc(N(CCCN(C)C)C(=O)c3ccc4ncsc4c3)nc12	20*	-25%	-12%	-1%	-8%	38*
Cc1cc(Cl)ccc1OCC(=O)Nc1ccccc1C(=O)N1CCOCC1	8	.	-7%	4%	-8%	-3
COc1ccc(NC(=O)C(C)Sc2ccccc2)cc1 (centres undefined)	55*	8%	-3%	-1%	-5%	88*
COc1ccc(OC)c(N)c1	-7	?	?	-24%	-1%	-14
N#Cc1ccccc1OCC(=O)NC(=O)NCc1ccccc1	8	6%	-2%	-8%	-2%	21
CCN(CC)c1ccc(C=Nc2ccc(C)cc2C)c(O)c1	8	-23%	-26%	0%	0%	19
O=C(NCc1cccs1)c1ccc2c(c1)OCCO2	37*	1%	1%	4%	-6%	22
Clc1ccccc1/C=N/c1cc(-c2ccccc2)nn1-c1ccccc1	33*	0%	-12%	-25%	-3%	52*
C/C(=N\NC(=O)c1cccc([N+](=O)[O-])c1)c1cccs1	13	-3%	-5%	-15%	-2%	39*
Cc1[nH]ncc1-c1ccccc1Cl	-2	-9%	9%	15%	7%	-3
O=S(=O)(Nc1ccc(S(=O)(=O)N2CCCC2)cc1)c1ccc(F)cc1F	.	.	-6%	-14%	.	.
O=C1OC(c2ccccc2)(N(Nc2ccccc2)c2ccccc2)c2ccccc21 (centres undefined)	.	.	-13%	0%	.	.
O=S(=O)(CCc1nc2ccccc2s1)c1ccc2ccccc2c1	32*	-6%	0%	-16%	4%	118*
CC(=O)Oc1ccc(/C=N/NC(=S)Nc2ccccc2)cc1	53*	2%	-13%	6%	-7%	35
O=C(N/N=C/c1ccc([N+](=O)[O-])s1)c1ccccc1	20*	-3%	-1%	14%	-9%	40
COc1ccc(CCNC(=O)COC(=O)c2ccccn2)cc1	.	.	8%	-9%	.	.
Cc1ccc(OCCCn2cc(C#N)c3ccccc32)cc1	24*	-22%	-2%	-9%	-1%	68*
CCCn1c(C)cc(C(=O)Cn2nnc3ccccc3c2=O)c1C	35*	-2%	4%	10%	3%	82*
Cc1cc(/C=C(\C#N)C(=O)OCC(=O)N(C)c2c(N)n(Cc3ccccc3)c(=O)[nH]c2=O)c(C)n1CC(C)C	.	.	-3%	-6%	.	.
CCCCC(=O)Nc1ccc(C(=O)c2ccccc2)cc1	35*	-9%	-8%	-1%	-6%	49*
O=C(Nc1ccc2c(c1)OCCO2)c1ccc(Cl)cc1Cl	24*	-3%	-1%	19%	2%	.
O=C(Nc1nnc(C2CC2)s1)c1ccc(Cl)nc1	.	.	0%	-15%	.	.
SMILES	Cycloheximide cs	FBPA Giardia inh	Tb PYK inh	RE007 growth inh	LmPK inh	Shiga inhibitor
CC(=O)OC[C@@H]1O[C@@H](O/N=C2/C[C@@H](O)[C@@H](O)[C@@H]3[C@@H]4C(=O)N(c5cccc(Oc6ccccc6)c5)C(=O)[C@H]4CC[C@@H]23)[C@H](OC(C)=O)[C@H](OC(C)=O)[C@@H]1OC(C)=O	.	1%[12.9 µM]	.	.	.	.
O=C(CSc1nc2ccccc2s1)N/N=C/c1ccc(C(=O)O)cc1	25	7%	1%	11%	-1%	32
CCOC(=O)c1cc(NC(=O)Nc2nc3ccccc3s2)c(C)nc1C	0	4%	-2%	9%	1%	-11
O=C(COc1ccccc1)Nc1ccc2c(c1)nc1n2CCOC1	20	18%	-6%	-12%	0%	134*
Cc1ccccc1NC(=O)CCN1CCc2ccccc2C1	-1	?	-1%	1%	-2%	-17
O=C(COC(=O)c1cccnc1)Nc1ccccc1	-4	0%	-12%	1%	3%	-4
COC(=O)c1cc2ccccc2c(=O)s1	15*	5%	0%	?	-4%	9
O=C(COc1ccc([N+](=O)[O-])cc1)N1CCC(c2nc3ccccc3s2)CC1	.	.	0%	.	.	.
CC(=O)Nc1ccc2c(c1)Cc1ccc(Cl)cc1-2	.	.	4%	-8%	.	.
Cc1c(C(=O)Nc2cccc(F)c2)cnn1-c1ccccc1	39*	4%	-7%	-28%	-10%	64*
Nc1nc(Cl)nc2c1ncn2[C@@H]1O[C@H](CO)[C@H](O)C1F (some centres undefined)	.	.	7%	.	.	.
COc1ccc(CNc2ncncc2-c2ccccc2Cl)c(OC)c1	.	8%	.	.	.	.
O=C(Nc1ccc2c(c1)OCCO2)c1ccc(Cl)c(S(=O)(=O)N2CCOCC2)c1	42*	0%	-13%	12%	2%	66*
Cc1ccc(C(=O)N2N=C(c3ccc(Br)cc3)CC2c2ccccc2O)cc1 (centres undefined)	13*	6%	-6%	1%	-7%	6
CC(C)NC(=O)N[C@H]1CC[C@H](CC(=O)NCc2ccc(Oc3ccccc3)cc2)O[C@@H]1CO	.	.	.	1%	.	.
NC(=O)CSCc1nc2ccccc2s1	84*	-16%	-2%	14%	-3%	42
N/C(=N\OC(=O)c1ccc(F)cc1)c1ccc(Br)cc1	33*	1%	-3%	-28%	-2%	70*
Cc1ccc(NC2=Nc3ccccc3CC2)cc1	11*	3%	-12%	-16%	-20%	32
Cc1ccc(-n2nc3c(c2NC(=O)c2ccc(F)c(F)c2)CS(=O)(=O)C3)cc1	7	-6%	2%	-8%	-4%	6
COc1cc(C)c(CNc2cccc(C)c2)cc1C	6	?	1%	-7%	-3%	6
c1ccc(Nc2nc(-c3cccnc3)cs2)nc1	57*	0%	-1%	-10%	-18%	104*
COc1ccccc1OCc1cc(C(=O)N2CC3C[C@@H]4CC2C[C@H](C3)C4)no1	51*	.	7%	10%	4%	76*
CCCc1ccc(-c2ccc(-c3noc(-c4ccncc4)n3)cc2)nc1	-1	10%	1%	6%	7%	-1
COC(=O)c1ccc(OCC(=O)c2ccc(C)c(C)c2)cc1	24*	1%	4%	-21%	0%	82*
